Screens deposited in PubChem by National Center for Advancing Translational Sciences (NCATS).
Cruzain inh noDet: cruzain (T. cruzi) inhibition without detergent; Potency, µM, for inactives: max response, negative = inhibition, hits mostly inhibitors; 2.3% of 200,000 active; purified cruzain, Z-FR-AMC fluorescence, no detergent; AID 1476;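 note: plate controls were enzyme without inhibitor for no effect and buffer without enzyme for full effect; nearly all actives have a fitted effect of over 40% in size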
Target sequence (P25779 123-467 limits assumed): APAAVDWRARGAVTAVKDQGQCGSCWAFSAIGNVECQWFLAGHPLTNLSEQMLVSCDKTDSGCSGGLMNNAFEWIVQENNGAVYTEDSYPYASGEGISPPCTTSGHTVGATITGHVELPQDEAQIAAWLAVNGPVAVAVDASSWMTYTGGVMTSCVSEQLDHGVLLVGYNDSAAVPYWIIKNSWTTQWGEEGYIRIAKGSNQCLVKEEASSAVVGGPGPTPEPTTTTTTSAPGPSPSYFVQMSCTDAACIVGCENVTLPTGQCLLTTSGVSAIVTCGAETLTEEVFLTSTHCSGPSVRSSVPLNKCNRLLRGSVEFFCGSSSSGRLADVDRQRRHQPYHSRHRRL
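Purified cruzain at 1.5 nM, pre-incubated 15 min with compound at room temperature in 100 mM sodium acetate pH 5.5, 5 mM DTT, 0.00005% Triton X-100. Reaction started with 2 uM Z-FR-AMC; AMC fluorescence increase over 60 s gives rate.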
Cruzain inh Det: blocks cruzain activity in presence of Triton detergent; P25779; purified cruzain, Z-FR-AMC fluorescence, 0.01% Triton; Potency, µM, inactives show max response, negative = inhibition, most hits filed as inhibitors; 0.43% of 200,000 active; AID 1478;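 note: plate controls were neutral wells for no effect and buffer without enzyme for full effect; nearly all actives have a fitted effect of over 40% in size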
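Steps: dispense cruzain (1.5 nM final) in acetate buffer pH 5.5 with DTT and 0.01% Triton X-100; pin-transfer compounds; incubate 15 min RT; add Z-FR-AMC (2 uM final); read fluorescence every 30 s, using the 60 s intensity change.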
Active calls of the source: *; ? = inconclusive. Sampled rows, rich in hits. Any-hit rate of the full collection: about 2.6%. Calls come from the whole dose curve; as a rule, active = well fitted curve in the direction sought with a large enough effect; inconclusive = small, poorly fitted or top-dose-only effect, or another doubt; inactive = no such curve, though single readings can be large; an effect the other way counts as inactive or inconclusive. Potency is the fitted concentration of half-maximal effect.

SMILES	Cruzain inh noDet	Cruzain inh Det
CCOc1ccc(NC(=O)c2ccc(CN3C(=O)C(C)=C(c4ccc(C)cc4)S3(=O)=O)cc2)cc1	-1%	-1%
O=C(Nc1nnc(CSCc2ccccc2F)s1)c1cccc([N+](=O)[O-])c1	?	-7%
c1ccc2c(c1)nc(Nc1ccc3c(c1)OCO3)c1nnnn12	25µM*	-2%
Cc1ccc(-c2nnc3ccccc3c2C(=O)Nc2ccccc2F)cc1	25µM*	0%
Cc1ccc2nc(NC(=O)c3cccc(-c4cc5ccccc5oc4=O)c3)sc2c1	10µM*	-3%
CN(c1ccc(OCC(=O)Nc2ccc3[nH]c(=O)[nH]c3c2)cc1)S(=O)(=O)c1ccc(Cl)cc1	-13%	0%
COc1ccccc1CNc1ncncc1-c1ccoc1	-26%	2%
Oc1ccccc1Nc1nc2ccccc2n2nnnc12	?	-4%
CCCCc1ccc(NC(=O)COc2ccc(C(=O)Nc3ccccc3C)cc2)cc1	32µM*	6%
O=C1C2C3c4ccccc4C(c4ccccc43)C2C(=O)N1c1nc(-c2ccccc2)cs1 (stereo unspecified)	?	-3%
NC(=S)N/N=C/c1ccccc1	3%	-18%
Cc1nn(-c2ccccc2)c2sc(C(=O)N(CC(=O)NC(C)(C)C)Cc3ccco3)cc12	22%	-4%
CCCCCCCCOC(=O)C(NC(=O)CCC(=O)Nc1ccc(S(N)(=O)=O)cc1)C(O)c1ccccc1 (stereo unspecified)	7.9µM*	3%
O=C(NCc1ccc2c(c1)OCO2)c1cccc(C(=O)NCc2ccc3c(c2)OCO3)c1	0%	-2%
Cc1ccc(-c2nc3ccccc3s2)cc1NC(=S)NC(=O)c1cccc2ccccc12	6.3µM*	-4%
O=c1c2ccccc2nnn1CSc1nc2ccccc2c(=O)n1Cc1ccco1	10µM*	-2%
O=C(CSc1nc(-c2cccs2)cc(C(F)(F)F)n1)NCc1ccco1	0%	-4%
Cc1cc(=O)n2[nH]c(N3C(=O)CCC3=O)nc2n1	4%	-1%
O=C(Nc1ccc(Cl)cc1F)c1ccc(COc2c(F)c(F)c(F)c(F)c2F)o1	?	20µM*
COc1cccc(C2CC(c3cccs3)=NN2C(=O)CSc2nc3ccccc3o2)c1OC (stereo unspecified)	?	3.5µM*
Cc1ccsc1C(=O)OCC(=O)Nc1ccc(Cl)cc1C(F)(F)F	-3%	3%
O=C(CCN1CCN(Cc2ccccc2)CC1)NNC(=O)Cc1ccc(Cl)c(Cl)c1	0%	-4%
O=C(O)c1[nH]c2ccc(Cl)cc2c1CC(=O)N1CCN(c2ccccc2)CC1	?	-9%
COc1cc2c(cc1NC(=O)CSc1nccn1C)oc1ccccc12	8%	-11%
O=C(NC1(C(F)(F)F)NC(=O)N(c2ccccc2)C1=O)c1cccs1 (stereo unspecified)	8%	1%
SMILES	Cruzain inh noDet	Cruzain inh Det
Cc1occc1C(=O)NCc1ccccc1F	-19%	-6%
COc1ccc(COc2cc(-c3cccc(OC)c3)nc3ccc(NC(=O)c4ccc(C)cc4)cc23)cc1	7.9µM*	3%
COc1ccc(-n2c(C)cc(-c3csc(N)n3)c2C)cc1	20µM*	-2%
COC(=O)c1[nH]c2ccc(Cl)cc2c1NC(=O)CN1CCc2cc(OC)c(OC)cc2C1	19%	-6%
Cc1cccc(NC(=O)C2CC(=O)NC(Nc3nc4ccccc4s3)=N2)c1 (stereo unspecified)	?	-2%
CCN(CC)C(=O)C1CC(=O)OC1(C)C (stereo unspecified)	2%	4%
Cc1cc(-c2csc(N)n2)c(C)n1CCC(C)C	25µM*	3%
Cc1ccc(C(=O)CNc2cccc(Cl)c2)cc1	-23%	-1%
COc1ccc(-c2onc(C)c2C)cc1S(=O)(=O)N1CCN(c2cc(C)ccc2C)CC1	-5%	2%
CCOC(=O)CC(=O)CSc1nc2sc(C)cc2c(=O)n1Cc1ccco1	-16%	-6%
COC(=O)c1ccc(C(C(=O)NC2CCCCC2)N(CCc2ccccc2)C(=O)Cc2cccs2)cc1 (stereo unspecified)	13µM*	0%
COCCN1CN=C(Nc2nc(C)c3ccc(C)cc3n2)NC1	-12%	-16%
CCOC(=O)c1cc(NC(=O)c2ccccc2)c(=O)oc1-c1ccccc1	6%	-8%
O=[N+]([O-])c1cc(S(=O)(=O)N2CCCC2)ccc1N/N=C1/CCCc2ccccc21	16µM*	-6%
O=C(CNC(=O)/C(=C\c1ccc(F)cc1)NC(=O)c1ccccc1)OCc1ccccc1	?	18µM*
